# Assay outcomes (PubChem)
# Most compounds without a hit are left out; they make up all but 11% or so of the library.
# NIH3T3 tox = NIH 3T3 cell cytotoxicity; NIH 3T3 viability, CellTiter-Glo ATP luminescence, 48-72 h; Potency, µM (top dose mostly 96.7 µM), without a hit: at the highest dose activity change, negative = cytotoxicity, most hits filed as inhibitors; 4.3% of 94,000 active; also: nearly all actives have a fitted effect of over 55% in size
#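 NIH 3T3 cells at 400 cells/well received 23 nL of compound by pintool and were incubated 48 or 72 h at 37 °C. Viability was read as ATP-coupled CellTiter-Glo luminescence.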
# HEK cytotox = kills HEK 293 cells. Potency, µM (doses to about 115 µM), for inactives: at the top dose activity change, negative = cytotoxicity, most hits filed as inhibitors. HEK 293 viability, ATP luminescence (CellTiter-Glo), 48-72 h. 6.6% of 94,000 active; also: nearly all actives have a fitted effect of over 60% in size
#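 Cells seeded first (HEK 293, 250 cells/well), then compound added by pintool. Incubation ran 48 or 72 hr at 37 degree Celsius. CellTiter-Glo was added and luminescence imaged after 10 min at room temperature.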
# Luciferase inh = blocks purified firefly luciferase enzyme activity; Potency, µM (series often up to 115 µM), most hits filed as inhibitors; 2.5% of 76,000 active; purified P. pyralis luciferase, luminescence, biochemical; AID 1347043; also: nearly all actives have a fitted effect of over 65% in size
#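 Cell-free enzyme assay, 10nM P. pyralis luciferase, luciferin and ATP each at 10uM. Inhibition profiled over a 6-point titration, read as luminescence.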
# NPR1 antag = antagonists of human natriuretic peptide receptor Npr1; Potency, µM (highest dose often 46.3 µM), inactives show top-dose activity change, negative = inhibition, most hits filed as inhibitors; HEK293 hNpr1 GloSensor cGMP, ANP-stimulated luminescence; 1.6% of 76,000 active; calls by dose curve; also: nearly all actives have a fitted effect of over 60% in size
#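 HEK293 cells stably expressing human Npr1 and cGMP GloSensor pGS-40F, loaded 2 h with 2% GloSensor reagent, given compound 30 min at room temperature. Luminescence read before and 20 min after 0.1 nM hNppA.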
# * hit, by the source's call; i = inactive; ? = inconclusive; . = not tested or not shown; ! = not confirmed by another sample; [ ] = dose if it differs, or a comment. Unless noted, calls follow the shape of the dose curve; as a rule, active = well fitted curve in the direction sought with a large enough effect; inconclusive = small, poorly fitted or top-dose-only effect, or another doubt; inactive = no such curve, though single readings can be large; an effect the other way counts as inactive or inconclusive. % is scaled to controls: 0 for no effect and ±100 for the full control effect; potency is read from the fitted curve at half-maximal effect.
SMILES,NIH3T3 tox,HEK cytotox,Luciferase inh,NPR1 antag
Cc1cc(C)c(CNC(=O)c2nc(-c3cccnc3)cc3c2ccn3C(C)C)c(=O)[nH]1,?,100µM*,i,-4%[70.6 µM]
Nc1ccc2ncnc(N3CCCC3)c2c1,-22%,?,i,-9%
COc1cccc(-c2ccc(CN3CCCC(N[S+](=O)([O-])c4ccc(C)cc4)C3)cc2)c1 (stereo not drawn),?,28µM*,.,.
COc1ccc(Cl)cc1-c1ccc2c(c1)C(=O)N1CCN(C(=O)c3ccccc3)C[C@@H]1C(=O)N2,?,28µM*,i,2%
O=C(NC1CCCC1)c1csc(N2CCN(c3ccccc3F)CC2)n1,25µM*,?,i,?
Cc1ccc(NC(=O)Cn2c(-c3ccccc3)nc(C)cc2=O)cc1,?,?,i,-18%
Cc1ccc(C2Cn3nnc(C(=O)N4CCC(C(=O)Nc5ccc(Cl)c(C)c5)CC4)c3CO2)cc1 (stereo not drawn),-1%,5%,35µM*,-12%
COc1ccc(OC)c(CNC(=O)Cc2cccn2-c2ccc(C)cc2)c1,?,?,i,-3%
C[S+](=O)([O-])N1CCN(CCn2nc3n(c2=O)CCCC3)CC1,-19%[138 µM],2%[172 µM],.,.
O=C(Nc1cc(F)cc(F)c1)c1cnc(-c2ccc(F)cc2)nc1-c1ccncc1,20µM*,22µM*,?,?
CCOC(=O)[C@@H]1[C@H]2c3ccccc3N(CCOC)C(=O)[C@H]2N(C(=O)c2ccccc2)[C@@H]1c1ccccc1,?,35µM*,.,.
Cn1cccc1CN1CCC2(CC1)CC(=O)c1ccc(Cl)cc1O2,?,45µM*,?,-12%[70.6 µM]
O=C(Cc1ccccc1)NC1CCCc2c1[nH]c1ccccc21 (stereo not drawn),22µM*,?,i,-1%
O=C(C1CCCN1C(=O)C1CCCC1)N1CCC(N2Cc3cccn3C2=O)CC1 (stereo not drawn),-4%,i,.,.
O=C1CC2(CCN(C(=O)C3CCCN(C(=O)Nc4ccccc4)C3)CC2)Oc2ccccc2N1 (stereo not drawn),?,32µM*,.,.
COc1cc(OC)cc(-c2nc(C3CC(=O)N(Cc4ccccc4OC)C3)no2)c1 (stereo not drawn),?,?,i,-14%
COc1ccc(NC(=O)c2ccc3c(c2)NC(C)(COc2ccccc2)CO3)cc1OC (stereo not drawn),?,?,i,-17%[70.6 µM]
COc1ccccc1Nc1ccnc(N2CCC[C@H]2C(=O)NCCSC)n1,-21%,-20%,.,.
CC1(c2ccccc2)N(Cc2ccc(O)cc2)C(=O)OC12CCN(Cc1c[nH]c3ccccc13)CC2 (stereo not drawn),10µM*,?,i,?
O=C(Cc1c[nH]c2ccccc12)NC1CCCc2c1[nH]c1ccc(F)cc21 (stereo not drawn),32µM*,35µM*,i,-15%
O=C(Cc1cccc(Cl)c1)N1CCC2(C1)C(=O)N(CCc1ccccc1)c1ccccc12 (stereo not drawn),45µM*!,32µM*,i,0%
CC1(C)[C@H]2CC[C@@H](CNC(=O)c3ccncc3)[C@@H]1C2,?,?,i,-17%[70.6 µM]
COc1ccc(CNC(=O)c2cc(-c3ccc(F)cc3)nc3c2cnn3C)cc1,40µM*,45µM*,.,.
Oc1ccc(-c2nc(C3CC3)nc3c2CN(CC2CCCCC2)CC3)cc1,?,79µM*,i,2%
CN1CC(=O)N(C2CCCNCC2)Cc2c1ncnc2N1CCC(N2CCCCC2)CC1 (stereo not drawn),2%,-7%,.,.
SMILES,NIH3T3 tox,HEK cytotox,Luciferase inh,NPR1 antag
O=C(Nc1ccc(Cl)cc1)NC1CCCN(c2ccc3nnc(C4CC4)n3n2)C1 (stereo not drawn),-13%,?,.,.
COc1ccccc1-c1nnc2ccc(C(=O)N3CCOCC3)cn12,2%[138 µM],-1%[172 µM],.,.
Oc1ccccc1CN1C[C@H](O)C[C@H]1c1nc(-c2ccc3c(c2)OCO3)no1,-17%[138 µM],-20%[172 µM],?,-3%[70.6 µM]
O[C@H]1CC[C@@H](Cc2cc(-c3ccc(F)cc3)on2)O[C@@H]1CNC1CCNCC1,-29%[174 µM],-24%[172 µM],i,-23%[70.6 µM]
Cc1ccc(-c2ccccc2CN2CCC(C(=O)N3CCOCC3)CC2)cc1Cl,?,79µM*,.,.
O=C(NCc1cccc(Cl)c1)c1ccc2nnc(C3CCOCC3)n2c1,-36%,2%,.,.
Cn1nc(C(=O)N2CCC3(CC2)N=C(c2cccc(Br)c2)NO3)c2ccccc21,?,45µM*,i,-15%
O=C1[C@@H]2C[C@@H](CN2Cc2ccc(Cl)cc2)Oc2ccccc2N1Cc1ccccc1,32µM*,63µM*,i,?
